# Tests used:
# Conditions in all cases: concentration: 1 μM, replicates: in singlicate; n = 1
# AXL = test system: AXL
# BIKE = test system: T1, BIKE
# T1 construct: gene BMP2K
# BLK = test system: BLK
# BMPR1A = test system: BMPR1A
# BMPR1B = test system: BMPR1B
# BMPR2 = test system: BMPR2
# BMX = test system: BMX
# BRAF = test system: BRAF
# BRK = test system: T2, BRK
# T2 construct: gene PTK6
# BRSK1 = test system: BRSK1
# 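Note: KINOMEscan kinase panel screen.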
Compound,%Inh (AXL) [%],%Inh (BIKE) [%],%Inh (BLK) [%],%Inh (BMPR1A) [%],%Inh (BMPR1B) [%],%Inh (BMPR2) [%],%Inh (BMX) [%],%Inh (BRAF) [%],%Inh (BRK) [%],%Inh (BRSK1) [%]
CCC(=O)c1c(-c2ccccc2)c2cc(Cl)ccc2c(=O)n1Cc1cc(S(C)(=O)=O)n(CC(N)=O)n1,2,0,5,0,0,0,16,0,0,0
Cc1ccc(-c2ccc3c(ccc4sc5c(c43)NC[C@@H](C)N=C5N(C)C)n2)cn1,0,0,0,0,0,0,0,0,0,0
COc1ccc(-c2cc3c(C)nc(N)nc3n([C@H]3CC[C@H](OCCO)CC3)c2=O)cn1,0,22,2,5,1,0,0,0,0,28
Cl.c1ccc(Cn2cnc3cc(Nc4ncnc5ccccc45)ccc32)cc1 [GW272142],0,34,0,0,0,0,6,0,11,4
Cc1nn2c(=O)cc(N3CCOCC3)nc2n1Cc1cccc(Cl)c1Cl [GSK2342769],4,2,18,0,0,4,12,7,1,0
Nc1n[nH]c2nnc(-c3ccccc3)c(-c3ccccc3)c12 [GW554060],0,22,35,0,41,0,22,2,8,10
COc1ccc(-n2cnc3c(N)ncnc32)cc1 [SKF-97236],22,55,16,34,0,0,0,5,0,2
COc1cc(OC)cc(-c2cc3cnc(N)nc3nc2NC(=O)NC(C)(C)C)c1,0,0,8,54,0,0,0,10,0,0
COc1cc(Nc2nccc(N3CCC(NC(=O)C(C)c4ccc(Cl)cc4)C3)n2)cc(OC)c1OC (centres unmarked) [GSK1379757],13,40,28,0,0,4,1,0,11,0
CCS(=O)(=O)c1ccc(OC)c(Nc2ncc(-c3ccc(F)cc3)o2)c1.Cl [GW591947],0,22,41,14,0,0,0,0,0,0
COc1ccc(Nc2nccc(N3CCC(NS(=O)(=O)c4ccc(NC(C)=O)cc4)C3)n2)cc1 (centres unmarked) [GSK1379729],23,18,26,21,3,0,12,16,18,2
COc1ccc(-c2cc3c(C)nc(N)nc3n([C@H]3CC[C@H](O)CC3)c2=O)cn1,0,0,0,40,0,0,0,0,0,0
CN1C(=O)C(Nc2cc(Cl)c(O)c(Cl)c2)=C(c2ccc(Cl)cc2)C1=O [SB-404321],27,0,0,0,0,1,13,0,0,0
Cc1cccc(-c2nc(Nc3ccc4c(cnn4C)c3)c3ccccc3n2)n1 [GW876731],25,0,0,1,0,1,7,0,0,0
Nc1nc(N)c2nc(-c3ccccc3)[nH]c2n1 [SKF-12778],19,3,0,0,0,7,0,1,16,0
COc1cc2nccc(Nc3cccc(Oc4ccccc4)c3)c2cc1OC.Cl [GW284543],0,1,69,0,0,0,0,0,60,0
Cn1c(=O)c(F)c(Nc2ccc(I)cc2F)c2c(=O)n(OC[C@H](O)CO)cnc21,10,30,9,0,0,0,0,0,2,0

# Reference: paper PMC5540273 (PLoS ONE, 2017)
